Measurements from PubChem BioAssay AID1347383 (Zoeller Lab, School of Medicine, Boston University, 2020).
Calls of active or inactive are those of the source.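 Rule for the calls: active = cell survival after UV exposure 2 SD above solvent-only control wells at 10 µM, confirmed on one or two repeats; inactive = the rest.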

Test: cell survival after pyrene fatty acid photosensitization – ZR-82 cells, Analyticon library, screen 2, phospholipid biosynthesis inhibitor project, primary screen (AID 1347383);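 note: survival reflects blocked phospholipid synthesis cutting uptake of the phototoxic fatty acid; compound and fatty acid exposure 3 h then viability read next day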
Conditions: ZR-82 CHO cells, pyrene-fatty acid UV killing, CellTiter Blue; at 10 µM; peroxisome-deficient CHO-K1 variant; with DGAT-1, DGAT-2 and ACAT inhibitors
In the case of `CSCC1OC(n2cnc3c(=O)[nH]cnc32)C(O)C1O` (centres undefined), the outcome is reported as “inactive”. For `COc1cc(OC)c(C(O)C(C)O)cc1OC` (centres undefined), the outcome was “inactive”. With `COc1cc(O)cc2occ(-c3ccc(O)cc3)c(=O)c12` the outcome was “inactive”. In the case of `CC1(O)CC(C)(O)C2=C(O1)C(=O)c1ccccc12` (centres undefined), the outcome is reported as “inactive”. With `COc1cc(CCC(=O)O)cc(OC)c1OC` the outcome was “inactive”. For `COc1c(O)cc([C@@H]2Oc3cc(O)cc(O)c3C[C@@H]2O)cc1O`, the outcome was “inactive”. For `CC1=C2C[C@]3(C)C(=O)C[C@@H](C(C)C)[C@H]3C/C=C(/C)[C@@H]2CC1=O`, the outcome was “inactive”. In the case of `CC(O)C(O)/C=C/c1cccc(=O)o1` (centres undefined), the outcome is reported as “inactive”. With `CCC/C=C/C=C/C1C[C@@H](O)[C@@H](O)C(=O)[C@H]1CO` (some centres undefined) the outcome was “inactive”. In the case of `O=C(/C=C/c1ccc(O)c(O)c1)N[C@@H](Cc1ccc(O)c(O)c1)C(=O)O`, the outcome is reported as “inactive”. In the case of `C=C1CCC2C(C)(C)C(OC(C)=O)CCC2(C)C1COc1ccc2ccc(=O)oc2c1` (centres undefined), the outcome is reported as “inactive”. With `O=c1c(O)c(-c2ccccc2)oc2cc(O)cc(O)c12` the outcome was “inactive”. In the case of `CO[C@@H]1C(=O)CC[C@]2(O)CS[C@H](CC=C(C)C)[C@](C)(O)[C@@]12O`, the outcome is reported as “inactive”. For `COc1ccc(C(O)CNC(=O)/C=C/c2ccccc2)cc1` (centres undefined), the outcome was “inactive”. In the case of `CC(=O)NC1C=CC(CCC(NC(C)=O)C(=O)O)C=C1` (centres undefined), the outcome is reported as “inactive”. For `CC12CCC3C1C(c1c(cc(O)c(C(=O)c4ccccc4)c1O)O2)C3(C)C` (centres undefined), the outcome was “inactive”. In the case of `CCCCCCc1cc(O)c(C)c(OC(C)=O)c1O`, the outcome is reported as “inactive”. For `COC12CC3C(C(C)C1=CC(=O)O2)C(O)C(OC(=O)/C=C/c1ccccc1)C1(O)C(C)(C)CCCC31C` (centres undefined), the outcome was “inactive”. In the case of `CCCCCCCCCCCc1cc(O)cc(O)c1`, the outcome is reported as “inactive”. In the case of `C=CC(=C)CCC1(C)C(C)CC(O)C23C(=CC(OC(C)=O)CC12)C(OC)OC3OC(C)=O` (centres undefined), the outcome is reported as “inactive”. In the case of `CC(=O)CCCCCCCCNC(C)=O`, the outcome is reported as “inactive”. In the case of `Oc1cc(O)cc(CCCCCCCCCCc2cc(O)cc(O)c2)c1`, the outcome is reported as “inactive”. With `COC1OC(OC)C(O)(CC/C=C(\C)CC/C=C(\C)C(=O)O)C1O` (centres undefined) the outcome was “inactive”. With `CC(C)(O)C(O)Cc1ccc2c(c1O)COC2` (centres undefined) the outcome was “inactive”. With `CCC(C)C1NC(=O)C2CCCN2C1=O` (centres undefined) the outcome was “inactive”. For `C=CC(C)(O)CC[C@@]1(C)[C@H](C)CC[C@]2(C)[C@@H]1C[C@@H](O)[C@@H](O)[C@]2(C)O` (some centres undefined), the outcome was “inactive”. For `C/C1=C\CCC2=C[C@@H](OC2=O)c2c(C)coc2C1`, the outcome was “inactive”. In the case of `COc1ccc(/C=C/C(=O)O)cc1OC`, the outcome is reported as “inactive”. With `O=C(/C=C(O)/C=C/c1ccc(O)cc1)/C=C/c1ccc(O)cc1` the outcome was “inactive”. With `Cc1cc2c(CO)cc(O)cc2o1` the outcome was “inactive”. In the case of `O=C1c2ccccc2C(=O)c2c(O)ccc(O)c21`, the outcome is reported as “inactive”. With `COc1c(O)ccc2c1C(=O)c1ccccc1C2=O` the outcome was “inactive”. For `CC(C)=CCc1cc(C(=O)/C=C/c2ccc(O)cc2)c(O)cc1O`, the outcome was “inactive”. For `CC1NC(=O)c2ccccc2NC1=O` (centres undefined), the outcome was “inactive”. With `CC[C@H](C)/C=C(C)/C=C/C1=CC2=CC(=O)[C@]3(C)OC(=O)[C@@H](C(C)=O)[C@@H]3C2=CO1` the outcome was “inactive”. In the case of `CC(=O)O[C@H]1C[C@@]2(C)[C@@H](CC[C@H]3[C@@]4(C)C=CC(=O)[C@@H](C)[C@@H]4[C@H](O)C(=O)[C@@]32C)/C1=C(/CCC=C(C)C)C(=O)O`, the outcome is reported as “inactive”. In the case of `CCC(C)C(=O)OC1CCCC2C=CC(C)C(CCC(O)CC(O)CC(=O)O)C21` (centres undefined), the outcome is reported as “inactive”. In the case of `C=C1C[C@]23C[C@H]1CC[C@H]2[C@]1(C)CCC[C@@]2(COC(C)=O)C(=O)O[C@H]([C@H]21)[C@@H]3OC(C)=O`, the outcome is reported as “active”. With `C/C=C(/C)C(=O)O[C@H]1CC(C)=C[C@@H](O)[C@]2(C)[C@@H]1[C@](O)(C(C)C)C[C@H]2OC(=O)/C(C)=C\C` the outcome was “inactive”.
